Drawing on PubChem BioAssay (NCI), this text covers growth for 15 molecules.

About 83,000 compounds went through this panel and 20% of them were active in at least one assay; those are over-represented in the sample as a whole.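 For each line, cells grew in 96-well plates with the test compound present at a single concentration for 48 hours.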 A number with no mark means an inactive call. Active and inactive are the calls of the source. How the source made its calls: active means growth percent below 10; inactive means the rest.

Some test systems named below: T-47D breast; BT-549 breast; MDA-MB-435 melanoma; SW-620 colon; MCF7 breast; HCT-116 colon; HCC-2998 colon; KM12 colon.
Test in all cases: NCI-60 one-dose screen, 48 h (100 = growth as untreated, 0 = no growth, -100 = all killed)
Holding throughout (details): 10 µM unless noted

Turning to `Cc1cc(=O)[nH]c(=O)n1Cc1cn(-c2c3ccccc3nc3ccccc23)nn1`, the growth in the experiment with T-47D breast is -5.49% (active); in the experiment with BT-549 breast, 90%; in the experiment with MDA-MB-435 melanoma, 95.6%; in the experiment with SW-620 colon it was 83.9%; in the experiment with MCF7 breast, 2.54% (active); in the experiment with HCT-116 colon, 63.1%. For the same molecule, the growth with HCC-2998 colon is 62.5%; in the experiment with KM12 colon, 98.6%.

Take `COc1ccc(-c2nnc(COc3ccc(Cl)cc3Cl)o2)cc1OC`: the growth in the experiment on T-47D breast is -10.5% (active); with BT-549 breast, 80.1%; in the experiment with MDA-MB-435 melanoma, 48.4%; with SW-620 colon, 40.6%; with MCF7 breast, 32.9%; in the experiment on HCT-116 colon, 34.3%. Further, the growth with HCC-2998 colon was 95%; in the experiment on KM12 colon it was 58.9%.

Regarding `O=C(O)CCC(=O)Nc1nnc(-c2ccccc2)s1`, the growth in the experiment on T-47D breast is 94.3%; with BT-549 breast, 102%; in the experiment with MDA-MB-435 melanoma it was 100%; in the experiment on SW-620 colon, 108%; with MCF7 breast it was 79.9%; in the experiment with HCT-116 colon, 103%. Besides, the results for the growth in the experiment with HCC-2998 colon and in the experiment with KM12 colon were 102% and 103%, respectively.

As to `N#Cc1cccc(NC(=O)c2cc(-c3ccc(F)cc3F)ccc2O)c1`, the growth in the experiment on T-47D breast is 16.1%; in the experiment with BT-549 breast, 5.92% (active); in the experiment on MDA-MB-435 melanoma, 8.27% (active); with SW-620 colon, 18.8%; in the experiment on MCF7 breast, 3.66% (active); in the experiment on HCT-116 colon it was 7.36% (active). The growth with HCC-2998 colon is 26.5%; with KM12 colon, 7.89% (active).

Consider `O=c1c2cc(F)ccc2sc2c(NCCCNCCO)nc3ccccc3c12`, for which the growth is 22.9% with T-47D breast; 66.2% in the experiment with BT-549 breast; -82.5% (active) in the experiment on MDA-MB-435 melanoma; -78.3% (active) with SW-620 colon; -51.2% (active) in the experiment with MCF7 breast; -94.1% (active) in the experiment on HCT-116 colon. Moreover, the growth was -90.8% (active) in the experiment on HCC-2998 colon and -77% (active) in the experiment on KM12 colon.

With `CCCCOc1nc2ccc(OC)cc2cc1-c1cc(-c2ccc(Cl)cc2)nc(-c2ccc(Cl)cc2)c1`, the growth with T-47D breast is 97.4%; in the experiment with BT-549 breast, 105%; in the experiment on MDA-MB-435 melanoma it was 107%; in the experiment on SW-620 colon, 102%; with MCF7 breast, 97.5%; in the experiment with HCT-116 colon, 102%. Besides, the values for the growth in the experiment on HCC-2998 colon and in the experiment on KM12 colon were 109% and 104%, respectively.

Regarding `N#Cc1ccc(NC(=O)c2sc3nc4c(cc3c2N)C(=O)CCC4)cc1`, the growth in the experiment on T-47D breast is 95.9%; with BT-549 breast, 108%; in the experiment with MDA-MB-435 melanoma it was 97.4%; with SW-620 colon, 98.1%; with MCF7 breast, 97.4%; in the experiment with HCT-116 colon, 108%. Further, the results for the growth with HCC-2998 colon and with KM12 colon were 99.2% and 101%, respectively.

With `COc1ccc(C(=S)N2CCN(c3cccc(C)c3)CC2)cc1OC`, the growth in the experiment on T-47D breast was 76%; with BT-549 breast, 59.1%; in the experiment on MDA-MB-435 melanoma, 2.58% (active); in the experiment with SW-620 colon it was 36.5%; in the experiment with MCF7 breast, 43.4%; with HCT-116 colon, 37%. The growth in the experiment with HCC-2998 colon was 62.5%; with KM12 colon, 43.2%.

Regarding `CCCCCCN1C(=O)/C(=c2\sc3n(c2=O)C2C(NN=3)N(CC)C(=O)N2CC)c2ccccc21` (stereo not given), the growth in the experiment on T-47D breast was 16.2%; in the experiment on BT-549 breast it was 41.3%; in the experiment on MDA-MB-435 melanoma, -49.2% (active); with SW-620 colon, -38.3% (active); in the experiment with MCF7 breast, -10.4% (active); in the experiment on HCT-116 colon it was -37.3% (active). The growth in the experiment with HCC-2998 colon is 83.5%; in the experiment with KM12 colon it was 16.6%.

For the molecule `Cc1nc(NC(=O)COc2ccc(/C=C3\Cc4ccc(Cl)cc4C3=O)cc2)sc1C`, the growth in the experiment on T-47D breast was 109%; in the experiment with BT-549 breast, 328%; in the experiment on MDA-MB-435 melanoma, 96.8%; in the experiment with SW-620 colon it was 107%; in the experiment with MCF7 breast it was 88.6%; with HCT-116 colon, 109%. Further, the growth in the experiment on HCC-2998 colon was 90.9%; in the experiment with KM12 colon it was 119%.

On to `COc1ccc(-c2nn(C(=O)c3cc(OC)c(OC)c(OC)c3)c3cc(N)ccc23)cc1`, for which the growth in the experiment with T-47D breast is 59.9%; in the experiment with BT-549 breast it was 21.5%; in the experiment on MDA-MB-435 melanoma, 5.29% (active); in the experiment on SW-620 colon it was 31.6%; with MCF7 breast, 6.74% (active); in the experiment with HCT-116 colon, 5.15% (active). Further, the growth was 25.1% in the experiment on HCC-2998 colon and 12.4% with KM12 colon.

Turning to `COc1c(N2CC3CCCN(C(C)=O)C3C2)c(F)cc2c(=O)c(C(=O)N[C@H]3C(O)[C@@H](O)C(CO)O[C@H]3O)cn(C3CC3)c12` (stereo not given in full), the growth with T-47D breast is 99.9%; in the experiment with BT-549 breast, 115%; with MDA-MB-435 melanoma, 105%; with SW-620 colon, 105%; in the experiment with MCF7 breast, 101%; with HCT-116 colon it was 108%. The growth was 115% in the experiment with HCC-2998 colon and 102% in the experiment on KM12 colon.

On to `O=[N+]([O-])c1ccc(Cl)c(-c2cc(CCCCO)on2)c1`, for which the growth in the experiment on T-47D breast is 88.8%; with BT-549 breast, 99.7%; in the experiment with MDA-MB-435 melanoma, 103%; with SW-620 colon it was 104%; in the experiment on MCF7 breast it was 100%; with HCT-116 colon it was 105%. Moreover, the growth with HCC-2998 colon is 108%; with KM12 colon, 104%.

As for `CC(=O)CC[C@H]1C(=O)N[C@@H](C(C)C)C(=O)N[C@@H](Cc2cc(O)cc(F)c2)C(=O)N2CCC[C@H](N2)C(=O)O[C@H](/C(C)=C/C=C/C(=O)OC(C)(C)C)C/C=C/C=C/[C@H](O)[C@H](C)[C@H]1O`, the growth is 55% in the experiment on T-47D breast; 39.6% with BT-549 breast; 43% with MDA-MB-435 melanoma; 25.4% with SW-620 colon; 48.2% in the experiment with MCF7 breast; 26.6% in the experiment with HCT-116 colon. Also, the growth with HCC-2998 colon was 51.8%; in the experiment with KM12 colon it was 34.1%.

For `CN(C)CCCNc1nc2ccccc2c2c(=O)c3cc(F)ccc3sc12`, the growth was 43.1% in the experiment on T-47D breast; 100% with BT-549 breast; -79.7% (active) in the experiment on MDA-MB-435 melanoma; -51.4% (active) in the experiment on SW-620 colon; 18.5% with MCF7 breast; -47% (active) in the experiment with HCT-116 colon. Also, the growth is -80.4% (active) in the experiment with HCC-2998 colon and 3.81% (active) with KM12 colon.
